# In the supplement of paper PMC3334620:
# The full ranking holds about 33,000 sequences; the median of “E-score (-0.5 to 0.5)” is about -0.041, and the highest 2% start at about 0.37. The sample as a whole holds a higher share of the highest values than the screen did.
# Target: T1, Ecm22 (UniProt Q05958)
# T1 sequence: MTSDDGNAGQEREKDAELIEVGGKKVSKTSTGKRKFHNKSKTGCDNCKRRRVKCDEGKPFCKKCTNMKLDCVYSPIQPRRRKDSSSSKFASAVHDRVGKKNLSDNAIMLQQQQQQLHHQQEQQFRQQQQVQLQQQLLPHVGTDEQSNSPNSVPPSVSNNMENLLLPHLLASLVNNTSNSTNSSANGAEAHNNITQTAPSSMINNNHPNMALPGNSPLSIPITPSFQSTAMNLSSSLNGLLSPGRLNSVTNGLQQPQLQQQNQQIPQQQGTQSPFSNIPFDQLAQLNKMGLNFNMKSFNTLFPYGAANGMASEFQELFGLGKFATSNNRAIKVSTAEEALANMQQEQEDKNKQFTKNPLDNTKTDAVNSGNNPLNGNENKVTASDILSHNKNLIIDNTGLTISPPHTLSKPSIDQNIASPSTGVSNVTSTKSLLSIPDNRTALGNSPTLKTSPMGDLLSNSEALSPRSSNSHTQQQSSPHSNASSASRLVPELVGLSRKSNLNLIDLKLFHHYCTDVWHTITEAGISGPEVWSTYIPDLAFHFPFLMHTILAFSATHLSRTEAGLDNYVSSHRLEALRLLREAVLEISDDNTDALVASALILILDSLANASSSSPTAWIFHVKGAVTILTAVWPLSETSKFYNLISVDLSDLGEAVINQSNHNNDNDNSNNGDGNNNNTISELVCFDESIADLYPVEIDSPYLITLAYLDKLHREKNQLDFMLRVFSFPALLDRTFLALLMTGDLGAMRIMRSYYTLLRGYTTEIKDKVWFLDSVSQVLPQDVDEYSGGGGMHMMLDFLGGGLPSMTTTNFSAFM
# Assay: PBM E-score (8-mer binding enrichment) (E-score (-0.5 to 0.5)); higher = stronger / more preferred TF binding
# Settings: protein concentration: 200 nM; construct: GST-full length
# Procedure: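 Universal 'all 10-mer' protein binding microarrays (Agilent AMADID 015681) probed with GST-tagged S. cerevisiae TFs (full-length or DBD) made by in vitro transcription/translation (PURExpress), about 100-200 nM. Bound TF was detected with fluorescent anti-GST. Each ungapped 8-mer (which stands for itself and its reverse complement) is scored by the PBM enrichment score (E-score), a modified Wilcoxon-Mann-Whitney statistic from -0.5 to +0.5, computed with the Universal PBM Analysis Suite. Scale: above 0.35 generally sequence-specific binding.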
row,Sequence,PBM E-score
1,CGTGTGTC,0.0878
2,CTTTTCCA,-0.271
3,CTACGGAA,0.0649
4,CGTGGATC,-0.0292
5,TCATACAA,-0.115
6,AGACCCGC,-0.00174
7,CGCCGTAG,0.119
8,AACGACAC,0.421
9,CGGCTCAC,-0.0852
10,ACGAATTC,0.269
11,CGTCGTAG,0.406
12,AGTATGAA,0.0349
13,AACGGCGA,0.381
14,AGTATATA,0.341
15,CCAAGACA,-0.257
16,AGCGTATC,0.0945
17,TCACGTAA,0.00322
18,TAATACCA,0.0168
19,CATCGTCG,0.0968
20,AGTATACT,0.102
21,AGAACGTC,-0.0743
22,GGTCCACC,-0.214
23,GGTCGTCA,0.0226
24,ACGTCGTC,0.175
25,CGCCGTAC,0.408

row,Sequence,PBM E-score
1,CCGTAAGA,0.164
2,GTCGCTAA,0.289
3,CACGTAAG,0.0432
4,ATGCAAGG,-0.193
5,AGTACTAT,0.0505
6,ATAAACGG,0.408
7,AACGAACT,0.354
8,ACCCACAA,0.105
9,AGTTACGA,0.393
10,GAGAACCA,-0.098
11,TGTGTAAA,-0.0334
12,AGGAGCCT,-0.308
13,ATAAATTA,0.326
14,CACGAGCC,0.143
15,GGCCGTAA,0.244
16,CGCTCGTA,0.467
17,CTTTATAC,0.23
18,GTATCGAA,0.161
19,CCATTTGC,-0.0821
20,TCTCCTAA,-0.203
21,AAGCTCAG,-0.321
22,GGTGGAAC,0.236
23,GTTTCGAA,-0.00209
24,ACGAGAAA,0.375
25,GGAACAGA,-0.378

row,Sequence,PBM E-score
1,TCTACGAA,0.312
2,GAGCGAGC,0.354
3,ATCGGGCA,-0.122
4,GGGGACTA,-0.242
5,GACCCGGA,-0.17
6,CGGCAACC,-0.082
7,AGTGGGCG,-0.167
8,TCGTAAAA,0.476
9,ACCAGGCT,-0.198
10,TCCGTACA,0.379
11,CGGCGACG,0.0233
12,AGGGAACA,-0.166
13,GGTCGTAC,0.482
14,AGCGATAT,0.222
15,GACTCGTA,0.455
16,AACTAACG,0.141
17,AAGCTCGA,0.0757
18,CCGCGCTA,0.0135
19,CTCTACGA,0.37
20,ACGGTACC,0.206
21,CTGTACGA,0.48
22,TTAGGGAA,-0.0515
23,AGACGATC,-0.0754
24,CCCCGTAG,0.0215
25,AGACCTTG,-0.252

row,Sequence,PBM E-score
1,CCGACGCA,0.00712
2,ATACGAGC,0.49
3,TGAAGTCA,-0.133
4,CACTGCTG,-0.147
5,CTTGTGTC,-0.0755
6,ACAGAAGC,-0.0614
7,AGCATCGG,-0.0521
8,TCGTACGA,0.469
9,CGATCGTA,0.437
10,CTCGTAAC,0.428
11,ACGACTCT,0.308
12,GCGCTTAA,0.0179
13,ATACGATA,0.458
14,ACGAAAGG,0.33
15,AGGACGTG,-0.194
16,CGACGACG,0.127
17,ACAAACGA,0.445
18,AGTCTTTG,-0.0796
19,AGGATCCT,0.134
20,CGTACATC,0.353
21,GGTACCAC,-0.137
22,GGTCTAAC,-0.0964
23,AACCCAGC,-0.207
24,GAGCGGGC,-0.0404
25,ACTTCACC,0.0335

row,Sequence,PBM E-score
1,TAGCTGAA,0.0371
2,ATTTCGTA,0.444
3,CATTAGGG,-0.168
4,GTCCCCCA,-0.157
5,ACTTTAGG,-0.0481
6,AGGACGGG,-0.147
7,GCGTATCA,0.114
8,AGGAAGGG,-0.211
9,GTTTCGTA,0.44
10,ACCGTACC,0.416
11,ATCGAATA,0.138
12,GGTGCCAA,-0.179
13,ACCGTTTC,0.187
14,AACCAAAG,-0.0743
15,CATCAATG,-0.153
16,ACGTTTAA,0.365
17,CCGGAACA,-0.0629
18,AGTTACGC,0.071
19,GGTTACTA,-0.123
20,TCCAGCGA,-0.115
21,CGGGAATA,0.0624
22,ATACGACA,0.469
23,GCCTCTAC,-0.123
24,TGTATAAA,0.172
25,AGCGAGCT,0.309

row,Sequence,PBM E-score
1,CGCCCAGA,-0.104
2,GGGAACCC,0.0178
3,CTCTCGAA,-0.0852
4,CTCGTTGA,0.277
5,TAGAACGA,0.429
6,TAATCATA,-0.0103
7,ATCGTAGA,0.272
8,CGTTCCCC,0.428
9,ACGAAACC,0.33
10,TCGTAAGA,0.407
11,AGTATAAG,0.109
12,CCCGTACC,0.446
13,GCACGTTA,0.0282
14,ATGCGAGA,0.302
15,ACGGTAGC,-0.00152
16,AGGAGCTC,-0.0307
17,GGTATACC,0.0922
18,ATGGTACA,-0.122
19,GAAGAGAC,0.0183
20,ATACGAAA,0.463
21,ACGATCGT,0.43
22,CCCCGCCA,0.0635
23,CACGAGAG,0.0712
24,CATATACA,0.0321
25,AAGCGGCT,-0.0695

row,Sequence,PBM E-score
1,AGGTCGTC,0.106
2,CACGAGAA,0.143
3,CATCGTGC,0.164
4,AACGAGTC,0.419
5,AGGACCAA,-0.168
6,GCAACTGA,0.0723
7,ACGAGAGA,0.353
8,ACACGAGC,0.275
9,AACTGCAG,-0.0539
10,GCATACGA,0.446
11,ATATACTG,0.0789
12,GGGTACCA,-0.317
13,GGATACTA,-0.144
14,GACGAGGA,0.175
15,GCGTACGA,0.448
16,ATCTACCC,0.0111
17,ATGAACGA,0.453
18,ATCGTTTA,0.483
19,GCGGTAAA,0.173
20,GAGTCGGA,0.0868
21,ACGAACGC,0.362
22,AACGTTCA,0.0914
23,AACCTCTT,-0.0421
24,ACGAGGCG,0.431
25,GGCCTCCC,-0.0791

row,Sequence,PBM E-score
1,AACGATTC,0.377
2,CACCTTAC,-0.0784
3,AACGAAGG,0.398
4,CATGCTCA,-0.229
5,AGATGGCG,-0.102
6,AACGACGC,0.448
7,ACGGAACT,0.157
8,GCGAACGA,0.397
9,ACTCGTTC,0.466
10,GGAACGAC,0.491
11,ATGAACGC,0.118
12,CAAACGGA,0.202
13,ACGGTAAC,0.151
14,AGATCAGC,-0.106
15,CCAACGAG,0.093
16,ATTGACTC,-0.0667
17,GTCCGAGA,0.253
18,AGATCGAA,-0.0769
19,GAGTACGC,-0.0338
20,CCTAGCAG,-0.263
21,CGGCCGTA,0.34
22,TAGTCAGA,-0.276
23,CTAGGAAA,-0.209
24,ATATACGC,0.299
25,AGGGTTAA,-0.0692

row,Sequence,PBM E-score
1,ATAAGGAG,-0.0163
2,GAACCTTC,-0.126
3,ACGAGCTG,0.411
4,CGTTTAAA,0.453
5,AACGGTAA,0.267
6,GGGGGTTA,-0.298
7,ACGAGTCT,0.324
8,CTGTCCCA,-0.11
9,TAGTACAA,0.0161
10,GAGAACGA,0.422
11,CTTTTGCC,-0.0531
12,AACGAGAC,0.451
13,CCAGTCAA,-0.166
14,CCGTACAC,0.33
15,GGGTACAA,-0.0303
16,ACGACCAC,0.35
17,CCGTTTAG,0.433
18,AACGACGG,0.444
19,GGTTTAAC,0.0725
20,AAACGTGG,0.133
21,TAACGAAA,0.296
22,CGAACAAA,0.2
23,CTGGCGAC,-0.209
24,CCTCGTTA,0.402
25,ACGATACG,0.383
